In PubChem BioAssay AID2242 (National Center for Advancing Translational Sciences (NCATS), 2010):
Out of some 200,000 compounds screened, about 720 (0.36%) were called active. About 8% were inconclusive and are not listed. Calls follow the shape of the dose curve; as a rule, active = well fitted activation curve with a large enough effect; inconclusive = small, poorly fitted or top-dose-only effect, or effect the other way, or another doubt; inactive = flat fitted curve, though single readings scatter. Some of the results follow.

Molecular target: Lysosomal alpha-glucosidase (Homo sapiens) (UniProt P10253)
Test: qHTS Assay for Activators of Human alpha-Glucosidase as a Potential Chaperone Treatment of Pompe Disease; also: nearly all actives have a fitted effect of over 80% in size
Settings: purified enzyme, 4-MU-alpha-glucoside fluorescence, 20 min; series mostly up to 76.9 µM
Source text: NIH Chemical Genomics Center [NCGC] NIH Molecular Libraries Probe Production centers Network [MLPCN] MLPCN Grant: 1R03MH084841-01 Assay Submitter (PI): Wei Zheng NCGC Assay Overview: Alpha-glucosidase is responsible for hydrolysis of terminal, non-reducing 1,4-linked alpha-D-glucose residues with release of alpha-D-glucose. It is a lysosomal hydrolase that is required for the degradation of a small percentage (1-3%) of cellular glycogen in human. Deficiency of this enzyme results in glycogen-storage disease type II (GSDII), also referred to as Pompe disease, an autosomal recessive disorder. Structurally normal glycogen is accumulated in lysosomes and cytoplasm in affected patients, primarily in muscle tissues. Excessive glycogen storage within lysosomes may interrupt normal functioning of other organelles and leads to cellular injury. In turn, this leads to enlargement and dysfunction of the entire organ involved (eg, cardiomyopathy and muscle weakness). It has reported that the improper folding and trafficking of alpha-glucosidase resulting from the genetic mutations may account for a significant number of Pompe patients. […] We optimized this alpha-glucosidase assay in 1536-well plate format for identifying the novel small molecule inhibitors with the structures other than the sugar analogs in order to develop the new pharmacological chaperones, but are also able to detect potential activators. In conjunction with assays against alpha-galactosidase (AID 1467), fluorogenic false positive compounds can be identified.
NCGC Assay Protocol Summary: This is a fluorogenic enzyme assay with 4-methylumbelliferyl-alpha-D-[…] as the substrate and human alpha-glucosidase as the enzyme preparation. Upon the hydrolysis of this fluorogenic substrate, the resulting product, 1. 4-methyllumbelliferone, can be excited at 365 nm and emits at 440 nm which can be detected by a standard fluorescence plate reader. Data were normalized to the controls for basal activity (without enzyme) and 100% activity (with enzyme). In the AC50 values were determined from concentration-response data modeled with the standard Hill equation. Assay buffer: 50 mM citric acid (titrated with potassium phosphate to pH 5.0), 0.005% Tween-20, pH 5.0. (pH 5.0 is an optimal condition for this enzyme assay) 1536-well assay protocol for the human alpha-glucosidase: (1) Add 2 ul/well of enzyme (4 nM final) (2) Add 23 nL compounds in DMSO solution. The final titration was 0.7 nM to 77 uM. (3) Add 1 ul of substrate (400 uM final) (4) Incubate at room temperature for 20 min. (5) Add 2 ul stop solution (1M NaOH and 1M Glycine mixture, pH 10) (6) Detect the assay plate in a ViewLux plate reader (PerkinElmer) with Ex=365 nm and Em=440nm. Keywords: Alpha-glucosidase, Pompe Disease, pharmacological chaperone, chaperone therapy, high throughput screening, alpha-glucosidase inhibitor, MLSMR, MLSCN, NIH Roadmap, qHTS and NCGC
Potency is read from the fitted curve at half-maximal effect.

Potency, active:
Cc1c(Cc2ccccc2)c(=O)oc2c(CN(C)C)c(O)c(Cl)cc12 35.5 µM
CCc1cc2c(C)cc(=O)oc2cc1OC(=O)C1CCCN1C(=O)OC(C)(C)C (stereo not drawn) 31.6 µM
CC(=O)Nc1nc2n(n1)C(c1ccc(Cl)cc1)C=C(C)N2 (stereo not drawn) 35.5 µM
CN1c2ccccc2-c2nc3ccccc3n2C1c1cccs1 (stereo not drawn) 35.5 µM
COC(=O)C1=CN(CC2CCCO2)C=C(C(=O)OC)C1c1cc(OC)c(OC)c(OC)c1 (stereo not drawn) 35.5 µM
CCN(CC)Cc1c(O)c(Cl)cc2c(C)cc(=O)oc12 35.5 µM
Cc1cc(C)c2c(n1)nn1c(NCCN3CCOCC3)cc(C)nc21 28.2 µM
CCCn1c(=N)c(C(=O)NC2CCCC2)cc2c(=O)n3cccc(C)c3nc21 28.2 µM
CCNc1nc(C)c2cc(Br)c(=O)n(CC)c2n1 35.5 µM
N#Cc1cnn2c3c(cnc12)C(=O)N1CCc2ccccc2C1C3 (stereo not drawn) 3.98 µM
C=CCSc1nnc(-c2cc3c(s2)-c2ccccc2CC3)o1 25.1 µM
CCCc1cc(NCCCCO)n2c(nc3ccccc32)c1C#N 35.5 µM
COc1ccc(-n2c(N)c(C(=O)NCC3CCCO3)c3nc4ccccc4nc32)c(OC)c1 (stereo not drawn) 31.6 µM
CCSc1ccc(-c2nn(-c3ccccc3)cc2/C=C(/C#N)C(=O)NCCCOC)cc1 35.5 µM
COCCOC(=O)C1=C(C)NC2=C(C(=O)CC(C)(C)C2)C1c1cccnc1 (stereo not drawn) 35.5 µM
O=C(O)C1C2C=CC(O2)C1C(=O)NCCCn1ccnc1 (stereo not drawn) 20 µM
COCCNC(=O)c1c(N)n(CCCn2ccnc2)c2nc3ccccc3nc12 35.5 µM
Cc1c(O)ccc2c3c(c(=O)oc12)CCC(C)C3 (stereo not drawn) 35.5 µM
Cc1cc(NC(C)C)n2c(nc3ccccc32)c1C#N 35.5 µM
CCCc1cc(=O)oc2c(C)c(O)c(CN3CCCCC3)cc12 17.8 µM
COC(=O)C1=CN(CCCN2CCCC2=O)C=C(C(=O)OC)C1c1cccs1 39.8 µM
COc1ccc2cc3cc(C(=O)NCc4cccnc4)oc3nc2c1 31.6 µM
CSc1nnc(-c2cccn(Cc3cccc(Cl)c3)c2=O)o1 28.2 µM
COc1cc2c(cc1OC)C(C)N(C(=O)c1cc3c(s1)-c1ccccc1OC3)CC2 (stereo not drawn) 39.8 µM
COC(=O)c1c(N)n(CCCN2CCOCC2)c2nc3ccccc3nc12 31.6 µM
CC(C)OCCCn1c(-c2ccco2)nc2nc3ccccc3nc21 35.5 µM
COCCn1c(N)c(S(=O)(=O)c2cccs2)c2nc3ccccc3nc21 35.5 µM
CCCCN(CC)CCNC(=O)CCC(=O)Nc1ccc2nc(N3CCN(C)CC3)cc(C)c2c1 28.2 µM
C=CCn1c(N)c(C(=O)OCC(C)C)c2nc3ccccc3nc21 35.5 µM
COC(=O)C1=CN(Cc2cccs2)C=C(C(=O)OC)C1c1ccc(OC)cc1OC 35.5 µM
CC(=O)Oc1ccc2c(C)cc(=O)oc2c1 35.5 µM
Cc1cccc(N=c2oc3cc(O)ccc3cc2C(N)=O)c1 35.5 µM
Cc1cc(NCCCn2ccnc2)n2c(nc3ccccc32)c1C#N 35.5 µM
O=c1oc2c(CN3CCCCC3)c(O)ccc2c2c1CCCCC2 35.5 µM
Cc1ccccc1-n1c(=O)c(C#N)cc2c(=O)n3ccccc3nc21 35.5 µM
COCCN(CCOC)C(=O)c1cc2c(=O)n3ccccc3nc2s1 35.5 µM
CCc1c(C)c2ccc(O)c(CN(C)C)c2oc1=O 35.5 µM
CCOCCCn1c(=NC(C)=O)c(C(=O)OCC)cc2c(=O)n3ccccc3nc21 39.8 µM
CCOCCCn1c(=NC(C)=O)c(C#N)cc2c(=O)n3cccc(C)c3nc21 31.6 µM
N#Cc1c(-c2ccco2)cc(-c2cccnc2)nc1N 28.2 µM
Cc1c2c(n3c(nc4ccccc43)c1C#N)N(CCCN(C)C)CC2 35.5 µM
COc1ccc2cc3cc(C(=O)NCC4CCCO4)oc3nc2c1 (stereo not drawn) 35.5 µM
CCN(CC)c1cc(C)c2cc(NC(=O)CNC(C)=O)ccc2n1 35.5 µM
CNc1nnc(-c2ccc(N(C)C)cc2)s1 35.5 µM
COc1ccccc1NC(=O)CSc1nc2c(sc3ccccc32)c(=O)n1CCN(C)C 35.5 µM
CN(C)S(=O)(=O)c1cccc(-c2cn3cccnc3n2)c1 39.8 µM
CC(=O)Nc1c(OC(C)=O)ccc2c(C)cc(=O)oc12 35.5 µM
CCC(O)CNc1nc(SC)nc2sc3c(c12)CCN(C)C3 (stereo not drawn) 28.2 µM
N#Cc1c(-c2ccccc2F)cc(-c2cccnc2)nc1N 35.5 µM
Nc1ccc2nc(-c3ccccc3)sc2c1 35.5 µM
CNc1nc(-c2ccccc2)cc(C)c1S(C)(=O)=O 28.2 µM
CN(C(=O)NC(=O)C1=C(N2CCOCC2)/C(=C/c2ccccc2)CC1)S(C)(=O)=O 39.8 µM
COc1ccc(OC)c(C=Nc2ccccc2-c2nc3ccccc3[nH]2)c1 28.2 µM
CCCc1cc(=O)oc2c(CN3CCN(C)CC3)c(O)c(Cl)cc12 35.5 µM
CC(=O)c1ccc(-c2cccs2)s1 35.5 µM
Cc1ccc2nc3c(cc(C#N)c(=O)n3CCN3CCOCC3)c(=O)n2c1 28.2 µM
O=C(O)CCn1cc(C2CC(c3ccccc3)=NN2c2ccccc2)c(-c2ccccc2)n1 (stereo not drawn) 31.6 µM
Cc1cccn2c(=O)c3cc(C#N)c(=O)n(CC4CCCO4)c3nc12 (stereo not drawn) 10 µM
c1ccn2c(c1)nc1c2nc2ccccn21 31.6 µM
COC(=O)Nc1nnc(/C=C/c2ccccc2)s1 31.6 µM
COCCCNC(=O)CCC(=O)Nc1ccc2nc(N3CCOCC3)cc(C)c2c1 28.2 µM
COc1ccc(-c2cc(C(F)(F)F)n3nc(C(=O)NCCN4CCOCC4)cc3n2)cc1 44.7 µM
CCOC(=O)c1cc(C(=O)OCC)c2ccccn2c1=O 35.5 µM
CNc1oc(/C=C/c2ccccc2)nc1C#N 35.5 µM
Cc1c(O)ccc2c(CN3CCN(CCO)CC3)cc(=O)oc12 35.5 µM
COC(=O)Cc1c(C)c2ccc(OC(=O)c3ccccc3)cc2oc1=O 35.5 µM
CC(C)(C)c1cc(C(F)(F)F)c(C#N)c(=O)[nH]1 35.5 µM
COC(=O)c1ccc2c(=O)n(CCCCCC(=O)O)c(=O)[nH]c2c1 31.6 µM
O=C(Oc1ccc2c3c(c(=O)oc2c1)CCCC3)c1cccs1 35.5 µM
COC(=O)C1=CN(C2CC2)C=C(C(=O)OC)C1c1ccc(C(=O)OC)cc1 35.5 µM
CCOC(=O)C1=C(C)NC2=C(C(=O)CCC2)C1c1cn(Cc2ccc(Cl)cc2Cl)nc1-c1ccccc1 (stereo not drawn) 31.6 µM
COc1ccc2cc3cc(C(=O)NCCN4CCN(Cc5ccccc5)CC4)oc3nc2c1 28.2 µM
CC(C)OC(=O)c1c(N)n(CCCN2CCOCC2)c2nc3ccccc3nc12 39.8 µM
Clc1ccc(/C=C/c2nc3ccccc3[nH]2)c(Cl)c1 35.5 µM
CCOP(=O)(OCC)c1nc(/C=C/c2ccccc2)oc1NCc1ccc(OC)cc1 35.5 µM
CC1CN(S(=O)(=O)c2cccc(-c3cn4cccnc4n3)c2)CC(C)O1 (stereo not drawn) 35.5 µM
CCCOc1ccccc1C1C(C(=O)OC)=CN(C(C)C)C=C1C(=O)OC 39.8 µM
N=c1oc2ccc3ccccc3c2cc1-c1nnc2n1CCCCC2 35.5 µM
CCOC(=O)c1oc2ccccc2c1NC(=O)COc1ccc(F)cc1 35.5 µM
CCn1cc(C2C(C(=O)Nc3ccc(Br)cn3)=C(C)NC3=C2C(=O)CCC3)c(C)n1 (stereo not drawn) 31.6 µM
Fc1ccc(-n2c(-c3ccco3)nc3nc4ccccc4nc32)cc1 7.94 µM
O=C(NC(=S)N(Cc1ccccc1)Cc1ccccc1)C1CCCCC1 39.8 µM
O=C(Oc1cc2oc(=O)c3c(c2cc1Cl)CCCC3)c1cccs1 31.6 µM
N#Cc1c(N)n(CCNC(=O)c2cccs2)c2nc3ccccc3nc12 35.5 µM
CCOc1ccccc1C1C(C(=O)OC)=CN(C)C=C1C(=O)OC 35.5 µM
COC(=O)C1=C(C)NC2=C(C(=O)CC(C)(C)C2)C1c1ccccn1 (stereo not drawn) 35.5 µM
CCOC(=O)C1CCN(C(=O)c2cc3c(=O)n4ccccc4nc3n2C)CC1 39.8 µM
Cc1ccc2nc3c(cc(C(=O)NCC4CCCO4)c(=N)n3CCCOC(C)C)c(=O)n2c1 (stereo not drawn) 31.6 µM
CCCCc1cc(=O)oc2c(CN3CCCC3)c(O)c(Cl)cc12 31.6 µM
CC(C)N(C(=O)COC(=O)c1cc(Cl)cc(Cl)c1N)C(C)C 35.5 µM
O=C(c1ccco1)N1CCN(C/C=C/c2ccccc2)CC1 17.8 µM
O=c1c2ccccc2[nH]c2ccccc12 39.8 µM
CCCc1cc(=O)n2c([nH]c3ccccc32)c1C#N 39.8 µM
CCN1CCn2c3c(c4cc(Cl)ccc42)CCCC31 (stereo not drawn) 31.6 µM
Nc1ccc(-c2nc3ccc(N)cc3[nH]2)cc1 39.8 µM
CC(=O)c1ccc(-c2nc3ccccc3n2C)o1 31.6 µM
CCc1cc(=O)oc2c(CN3CCCC3)c(O)c(Cl)cc12 39.8 µM
COC(=O)Cc1cc(=O)oc2cc(O)ccc12 35.5 µM
